Screens: PubChem BioAssay, several laboratories
Most compounds without a hit are left out; they make up all but 4% or so of the library.
Mtb UGM inh: inhibitors of M. tuberculosis UDP-galactopyranose mutase | P9WIQ1 | purified UGM, fluorescence polarization probe displacement | inhibition, % at 10 µM | 320,000 tested, 0.06% active | AID 504406; in the data active = inhibition above about 10%, passing the limit was not always enough
GDH-TPI counter-1: GDH-TPI coupled enzyme inhibition counter-screen | AID 588335 | inhibition, % at 4.8 µM | 360,000 tested, 1.2% active | GDH-TPI coupled enzyme counterscreen, NADH absorbance; in the data active = inhibition above about 30%;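 note: 0% = DMSO wells and 100% = wells lacking the enzyme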
Mtb FBA inh: inhibitors of M. tuberculosis fructose-bisphosphate aldolase; purified M. tuberculosis FBA, fluorescence read-out; inhibition, % at 1 µM; 360,000 tested, 2.3% active;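 note: 0% = vehicle and 100% = reference inhibitor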
Target sequence (P9WQA3 whole entry, looked up): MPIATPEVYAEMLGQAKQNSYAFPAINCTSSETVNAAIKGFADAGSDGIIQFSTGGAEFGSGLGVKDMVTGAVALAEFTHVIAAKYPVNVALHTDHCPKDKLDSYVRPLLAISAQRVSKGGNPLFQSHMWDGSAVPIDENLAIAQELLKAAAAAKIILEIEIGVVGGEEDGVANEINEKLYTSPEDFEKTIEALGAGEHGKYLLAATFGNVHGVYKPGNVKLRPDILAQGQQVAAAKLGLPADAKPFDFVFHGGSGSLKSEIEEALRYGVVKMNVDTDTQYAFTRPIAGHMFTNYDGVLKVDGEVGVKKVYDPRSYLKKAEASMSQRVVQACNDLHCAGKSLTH
Rv3671c protease: Rv3671c (M. tuberculosis) protease inhibition; 320,000 tested, 0.048% active; AID 2606; inhibition, % at 5.96 µM; P9WHR9; in the data active = inhibition above about 38%;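 note: extracellular domain of Rv3671c used as enzyme; 0% = enzyme with DMSO and 100% = no enzyme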
Mtb betalactam: beta-lactam sensitization of Mtb H37Rv. M. tuberculosis H37Rv growth with meropenem, percent inhibition. inhibition, % at 25 µM. 330,000 tested, 0.27% active; call rule not given here;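 note: growth measured after seven days incubation then overnight dye step; 0% = bacteria only wells and 100% = bacteria with antibiotic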
RecA intein inh: blocks M. tuberculosis RecA intein splicing; P9WHJ3; cell-free RecA intein splicing, fluorescence; inhibition, % (test concentration not listed); 290,000 tested, 0.75% active; AID 2221; in the data active = inhibition above about 30%;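 note: 0% = vehicle wells and 100% = reference inhibitor control wells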
Mtb FBA inh conf: Mtb FBA inhibition, confirmed. shares compounds with Mtb FBA inh. purified M. tuberculosis FBA, fluorescence read-out. inhibition, % at 1 µM. 5,600 tested, 78% active. AID 651616;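 note: 0% = vehicle wells and 100% = reference inhibitor wells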
GDH-TPI counter-2: counter-screen for M. tuberculosis FBA inhibitors: GDH-TPI coupled enzyme inhibition | shares compounds with Mtb FBA inh | GDH-TPI coupled enzyme counterscreen, fluorescence | inhibition, % at 1 µM | 5,600 tested, 81% active | AID 652141; in the data active = inhibition above about 10%
GDH-TPI DR: GDH-TPI dose response counter-screen for Mtb FBA | GDH-TPI coupled enzyme assay, fluorescence, artifact counterscreen | 170 tested, 79% active | IC50, µM | shares compounds with Mtb FBA inh; call rule not given here
* = called active by the depositor. Cut-off read from the data, not from the text of the source, unless noted: active = inhibition above about 27%; inactive = the rest.

For COc1ccccc1NC(=O)Nc1nnc(-c2ccco2)s1 the results were Mtb UGM inh 0, Rv3671c protease -5, Mtb betalactam 15 and RecA intein inh 3.
O=C(c1cccnc1)N1CCC(Oc2ccc(C(=O)N3CCCC(O)C3)cc2)CC1 (stereo not given) was read as Mtb UGM inh -3, GDH-TPI counter-1 3, Mtb FBA inh 28*, Rv3671c protease -7, Mtb betalactam 4, RecA intein inh -1, Mtb FBA inh conf 58* and GDH-TPI counter-2 30*.
`CCC(C)NC(=O)c1cc2c(=O)n(CC)c3ccccc3c2s1` (stereo not given) gave Mtb UGM inh -1, GDH-TPI counter-1 18, Mtb FBA inh 48*, Rv3671c protease 1, Mtb betalactam 10, RecA intein inh 0, Mtb FBA inh conf 100* and GDH-TPI counter-2 92*.
Screening Cc1cc(=O)oc2cc(OCC(=O)OCC(=O)Nc3ccccc3C(C)C)ccc12 returned Mtb UGM inh -1, GDH-TPI counter-1 10, Mtb FBA inh 26, Rv3671c protease -10, Mtb betalactam 3 and RecA intein inh 0.
Screening Cc1cccc2cc(C#N)c(NCCNS(=O)(=O)c3ccccc3)nc12 returned Mtb UGM inh -5, GDH-TPI counter-1 -3, Mtb FBA inh 13, Rv3671c protease -15, Mtb betalactam 14 and RecA intein inh -10.
For Cc1ccc(Cn2c(C3CCCN3c3nc(C)cs3)nc3cc(C(F)(F)F)ccc32)cc1 (stereo not given) the results were Mtb UGM inh -1, GDH-TPI counter-1 5, Mtb FBA inh 0, Rv3671c protease -4, Mtb betalactam 62 and RecA intein inh 5.
For Cn1ccnc1-c1ccc(-c2nccn2C)cc1 the results were Mtb UGM inh -2, GDH-TPI counter-1 -7, Mtb FBA inh 52*, Rv3671c protease 1, Mtb betalactam 3, Mtb FBA inh conf active and GDH-TPI counter-2 186*.
Screening CC(=O)Nc1nc(CC(C)C)cc(-c2ccco2)c1C#N returned Mtb UGM inh 3, GDH-TPI counter-1 -3, Mtb FBA inh 50*, Rv3671c protease -2, Mtb betalactam -5, RecA intein inh 0, Mtb FBA inh conf 177* and GDH-TPI counter-2 146*.
Screening CON(c1nc(Cl)nc(N(C)C)n1)S(=O)(=O)c1ccc(C)cc1 returned Mtb UGM inh 0, GDH-TPI counter-1 8, Mtb FBA inh 0, Rv3671c protease 2, Mtb betalactam inconclusive and RecA intein inh 5.
For Cn1c(=O)c2cc(NC(=S)NC3CCCCC3)ccc2n1-c1ccccc1 the results were GDH-TPI counter-1 1, Mtb FBA inh 42*, Mtb FBA inh conf 76* and GDH-TPI counter-2 81*.
CCC1(c2ccccc2)NC(=O)N(CC(=O)NNC(=O)c2ccc(F)cc2)C1=O (stereo not given) was read as GDH-TPI counter-1 11 and Mtb FBA inh -1.
For CCCCCCC(=O)N=Nc1c(O)[nH]c2ccc([N+](=O)[O-])cc12 the results were Mtb UGM inh 2, GDH-TPI counter-1 2, Mtb FBA inh 3, Rv3671c protease -5, Mtb betalactam 0 and RecA intein inh 1.
For COc1ccc(/C=N/NC(=O)c2cccc3ccccc23)c(OC)c1OC the results were Mtb UGM inh -2, GDH-TPI counter-1 23, Mtb FBA inh 2, Rv3671c protease -3, Mtb betalactam 1 and RecA intein inh 2.
CCNc1nc(Oc2ccc(C#N)cc2)cc(C(F)(F)F)n1 was read as Mtb UGM inh 1, GDH-TPI counter-1 7, Mtb FBA inh 56*, Rv3671c protease -2, Mtb betalactam 3, RecA intein inh 2, Mtb FBA inh conf 131* and GDH-TPI counter-2 88*.
CCOc1ccc(-c2nc(CCl)cs2)cc1OC was read as Mtb UGM inh 3, GDH-TPI counter-1 2, Mtb FBA inh 46*, Rv3671c protease 4, Mtb betalactam -2, RecA intein inh 4, Mtb FBA inh conf 41* and GDH-TPI counter-2 19*.
For Cc1cc(=O)oc2cc(OCC(=O)OCC(=O)NC(C)C)ccc12 the results were Mtb UGM inh -3, GDH-TPI counter-1 13, Mtb FBA inh 48*, Rv3671c protease 3, Mtb betalactam -8, Mtb FBA inh conf 107* and GDH-TPI counter-2 85*.
`S=C(Nc1cccc2ccccc12)Nc1cccc2ccccc12` gave GDH-TPI counter-1 7, Mtb FBA inh 88*, Mtb FBA inh conf 96* and GDH-TPI counter-2 73*.
Oc1ccc(-c2nccs2)cc1 was read as GDH-TPI counter-1 18, Mtb FBA inh 47*, Mtb FBA inh conf 108* and GDH-TPI counter-2 86*.
CCOC(=O)c1sc2nc(C)nc(NCc3ccccc3)c2c1C was read as Mtb UGM inh -3, GDH-TPI counter-1 7, Mtb FBA inh 53*, Rv3671c protease -16, Mtb betalactam 12, RecA intein inh 3, Mtb FBA inh conf -4 and GDH-TPI counter-2 0.
CCCOc1ccc(-c2nc(C#N)c(N3CCN(CC)CC3)o2)cc1 was read as Mtb UGM inh 4, GDH-TPI counter-1 4, Mtb FBA inh 44*, Rv3671c protease 2, Mtb betalactam 74, RecA intein inh 4, Mtb FBA inh conf active and GDH-TPI counter-2 active.
Screening N=c1oc2ccc(Cl)cc2cc1C(=O)Nc1ccc(F)cc1 returned Mtb UGM inh -2, GDH-TPI counter-1 5, Mtb FBA inh 2, Rv3671c protease 0, Mtb betalactam 23 and RecA intein inh -1.
`Cc1cc(=O)oc2cc(NC(=S)NNC(=O)c3c(Cl)cnn3C)ccc12` gave Mtb UGM inh -1, GDH-TPI counter-1 35*, Mtb FBA inh 83*, Rv3671c protease 1, Mtb betalactam -6, RecA intein inh -6, Mtb FBA inh conf 43* and GDH-TPI counter-2 28*.
For CCC(=O)Nc1ccc2c(c1)nc1n2CCN(CCOC)C1 the results were Mtb UGM inh 1, GDH-TPI counter-1 3, Mtb FBA inh 33*, Rv3671c protease 4, Mtb betalactam 1, RecA intein inh -3, Mtb FBA inh conf 1 and GDH-TPI counter-2 -1.
